From the supplement of paper PMC11732987, “Enantioselective OTUD7B fragment discovery through chemoproteomics screening and high-throughput optimisation” (Communications Chemistry, 2025)
Unmarked numbers belong to inactive results.

Legend:
Experiment in all cases: log2 ratio of Biotin-Ahx-Ub-VS probe labelling (fragment/DMSO); higher = less target engagement (more negative = stronger competition), active = hit call of the paper (q ≤ 0.05, log2 ratio ≤ -1)
Conditions in all cases: compound concentration: 200 uM; treatment time: 3 h
ALG13 = molecular target: T1, ALG13 (UniProt Q9NP73)
T1 sequence (whole entry): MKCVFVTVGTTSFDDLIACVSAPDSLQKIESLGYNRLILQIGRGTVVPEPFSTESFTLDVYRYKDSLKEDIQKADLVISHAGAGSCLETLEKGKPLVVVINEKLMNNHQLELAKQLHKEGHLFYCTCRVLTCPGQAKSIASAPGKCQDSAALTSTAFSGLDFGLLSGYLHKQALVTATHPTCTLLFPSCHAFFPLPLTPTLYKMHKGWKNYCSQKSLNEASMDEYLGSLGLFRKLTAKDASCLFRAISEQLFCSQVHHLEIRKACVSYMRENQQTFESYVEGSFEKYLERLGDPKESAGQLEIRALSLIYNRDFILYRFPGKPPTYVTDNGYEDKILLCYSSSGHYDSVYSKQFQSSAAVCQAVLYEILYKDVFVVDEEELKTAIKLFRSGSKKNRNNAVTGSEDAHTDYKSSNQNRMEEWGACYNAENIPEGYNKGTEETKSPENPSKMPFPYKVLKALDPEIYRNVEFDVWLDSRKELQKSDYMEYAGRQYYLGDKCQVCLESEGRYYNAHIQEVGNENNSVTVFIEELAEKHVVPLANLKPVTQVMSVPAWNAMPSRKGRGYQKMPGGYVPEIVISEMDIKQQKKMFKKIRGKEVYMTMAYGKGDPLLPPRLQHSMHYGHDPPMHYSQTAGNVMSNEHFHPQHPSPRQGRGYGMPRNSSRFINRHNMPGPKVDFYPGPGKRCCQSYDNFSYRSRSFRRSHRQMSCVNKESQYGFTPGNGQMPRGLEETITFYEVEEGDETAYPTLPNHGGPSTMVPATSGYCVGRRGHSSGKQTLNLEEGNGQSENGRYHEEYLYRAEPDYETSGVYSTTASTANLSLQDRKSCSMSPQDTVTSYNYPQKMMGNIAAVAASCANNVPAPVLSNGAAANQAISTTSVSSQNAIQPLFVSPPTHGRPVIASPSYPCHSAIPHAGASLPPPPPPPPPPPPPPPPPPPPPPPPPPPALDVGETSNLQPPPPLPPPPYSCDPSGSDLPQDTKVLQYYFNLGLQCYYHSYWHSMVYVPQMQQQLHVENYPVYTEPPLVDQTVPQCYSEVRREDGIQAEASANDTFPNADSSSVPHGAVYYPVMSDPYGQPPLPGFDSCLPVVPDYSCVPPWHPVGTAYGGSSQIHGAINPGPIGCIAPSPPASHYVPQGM
Procedure, shortened: (§1)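 HEK293T lysate (495 µg per sample, in Tris/CHAPS/IGEPAL buffer with protease inhibitors) was treated in triplicate with fragment at 200 µM or with DMSO for 3 h. It was then treated with Biotin-Ahx-Ub-VS (0.5 µM final) for 1 h. Labelled DUBs were NeutrAvidin-enriched, digested with LysC and trypsin, and run by diaPASEF LC-MS/MS. Spectronaut label-free quantities were global-median-normalised. Values are average log2 ratios fragment/DMSO by unpaired t-test, using proteins with ≥2 unique peptides.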

ATXN3 = ATXN3 (UniProt P54252)
ATXN3, sequence (P54252 whole entry): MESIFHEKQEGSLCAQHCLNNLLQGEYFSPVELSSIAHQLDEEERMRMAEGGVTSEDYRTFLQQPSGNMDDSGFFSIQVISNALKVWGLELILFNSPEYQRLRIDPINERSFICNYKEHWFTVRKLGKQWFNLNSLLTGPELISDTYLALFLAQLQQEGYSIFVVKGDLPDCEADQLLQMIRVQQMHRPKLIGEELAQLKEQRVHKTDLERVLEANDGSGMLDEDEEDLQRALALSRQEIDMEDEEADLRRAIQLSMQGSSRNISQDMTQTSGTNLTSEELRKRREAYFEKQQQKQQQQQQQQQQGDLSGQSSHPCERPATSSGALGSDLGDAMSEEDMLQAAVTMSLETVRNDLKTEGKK
Procedure, shortened: as §1

BAP1 = molecular target: T2, BAP1 (UniProt Q92560)
T2 sequence (whole entry): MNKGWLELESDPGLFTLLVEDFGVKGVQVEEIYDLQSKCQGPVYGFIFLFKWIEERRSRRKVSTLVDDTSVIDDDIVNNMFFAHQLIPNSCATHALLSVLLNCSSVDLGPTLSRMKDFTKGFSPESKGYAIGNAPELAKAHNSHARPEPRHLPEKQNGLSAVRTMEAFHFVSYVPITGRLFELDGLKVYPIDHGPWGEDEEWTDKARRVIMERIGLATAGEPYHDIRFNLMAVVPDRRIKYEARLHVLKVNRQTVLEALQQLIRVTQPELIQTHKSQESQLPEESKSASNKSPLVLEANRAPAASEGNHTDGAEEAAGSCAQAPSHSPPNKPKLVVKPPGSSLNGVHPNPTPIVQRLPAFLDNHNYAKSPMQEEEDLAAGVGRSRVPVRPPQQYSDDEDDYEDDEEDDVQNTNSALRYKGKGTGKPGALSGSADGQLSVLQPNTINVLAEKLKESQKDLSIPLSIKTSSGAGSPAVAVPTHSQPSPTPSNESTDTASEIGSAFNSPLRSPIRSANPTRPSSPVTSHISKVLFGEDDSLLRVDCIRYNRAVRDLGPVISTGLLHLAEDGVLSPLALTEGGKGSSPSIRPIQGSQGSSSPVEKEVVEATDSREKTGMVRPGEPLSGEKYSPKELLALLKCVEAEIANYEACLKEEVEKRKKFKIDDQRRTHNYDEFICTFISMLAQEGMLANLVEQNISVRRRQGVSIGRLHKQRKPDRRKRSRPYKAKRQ
Procedure, shortened: as §1

EIF3F = EIF3F (UniProt O00303)
EIF3F, sequence (O00303 whole entry): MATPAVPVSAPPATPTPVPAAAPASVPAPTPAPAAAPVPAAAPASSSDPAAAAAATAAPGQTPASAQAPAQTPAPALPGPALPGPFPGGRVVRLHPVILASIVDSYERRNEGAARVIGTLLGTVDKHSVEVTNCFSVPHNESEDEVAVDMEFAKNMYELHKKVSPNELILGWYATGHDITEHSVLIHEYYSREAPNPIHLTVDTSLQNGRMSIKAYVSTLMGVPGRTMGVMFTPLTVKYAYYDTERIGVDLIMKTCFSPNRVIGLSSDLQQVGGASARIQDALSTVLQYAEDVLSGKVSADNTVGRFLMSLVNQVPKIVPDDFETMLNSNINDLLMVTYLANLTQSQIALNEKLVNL
Procedure, shortened: as §1

EIF3H = EIF3H (UniProt O15372)
EIF3H, sequence (O15372 whole entry): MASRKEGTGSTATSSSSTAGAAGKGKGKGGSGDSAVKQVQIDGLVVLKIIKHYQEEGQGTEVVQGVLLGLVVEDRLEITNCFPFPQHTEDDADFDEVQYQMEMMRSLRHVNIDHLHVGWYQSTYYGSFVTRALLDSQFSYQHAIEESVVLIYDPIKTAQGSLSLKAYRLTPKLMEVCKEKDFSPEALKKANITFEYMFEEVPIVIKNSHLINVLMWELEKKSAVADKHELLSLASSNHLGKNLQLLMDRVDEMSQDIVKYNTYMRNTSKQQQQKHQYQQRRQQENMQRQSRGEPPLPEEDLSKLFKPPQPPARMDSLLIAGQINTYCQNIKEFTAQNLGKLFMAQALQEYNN
Procedure, shortened: as §1

FAM105A = molecular target: T3, FAM105A (UniProt Q9NUU6)
T3 sequence (whole entry): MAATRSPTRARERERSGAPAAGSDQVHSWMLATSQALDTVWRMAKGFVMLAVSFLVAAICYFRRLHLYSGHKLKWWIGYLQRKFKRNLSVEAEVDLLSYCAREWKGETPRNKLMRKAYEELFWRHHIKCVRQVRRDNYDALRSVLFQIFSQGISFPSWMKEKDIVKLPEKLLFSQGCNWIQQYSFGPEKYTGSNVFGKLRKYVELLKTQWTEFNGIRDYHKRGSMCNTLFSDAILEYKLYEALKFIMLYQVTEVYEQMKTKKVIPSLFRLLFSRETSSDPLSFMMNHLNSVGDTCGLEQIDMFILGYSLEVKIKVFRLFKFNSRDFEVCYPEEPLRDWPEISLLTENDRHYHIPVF
Procedure, shortened: as §1

OTUB1 = OTUB1 (UniProt Q96FW1)
OTUB1, sequence (Q96FW1 whole entry): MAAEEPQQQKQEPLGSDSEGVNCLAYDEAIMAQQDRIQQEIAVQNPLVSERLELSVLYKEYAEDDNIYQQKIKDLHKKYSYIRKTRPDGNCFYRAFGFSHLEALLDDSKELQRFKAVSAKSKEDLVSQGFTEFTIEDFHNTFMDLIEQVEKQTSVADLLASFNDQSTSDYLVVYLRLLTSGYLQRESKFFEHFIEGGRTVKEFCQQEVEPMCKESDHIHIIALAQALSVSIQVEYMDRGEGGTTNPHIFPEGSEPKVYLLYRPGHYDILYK
Procedure, shortened: as §1

OTUD4 = molecular target: T4, OTUD4 (UniProt Q01804)
T4 sequence (whole entry): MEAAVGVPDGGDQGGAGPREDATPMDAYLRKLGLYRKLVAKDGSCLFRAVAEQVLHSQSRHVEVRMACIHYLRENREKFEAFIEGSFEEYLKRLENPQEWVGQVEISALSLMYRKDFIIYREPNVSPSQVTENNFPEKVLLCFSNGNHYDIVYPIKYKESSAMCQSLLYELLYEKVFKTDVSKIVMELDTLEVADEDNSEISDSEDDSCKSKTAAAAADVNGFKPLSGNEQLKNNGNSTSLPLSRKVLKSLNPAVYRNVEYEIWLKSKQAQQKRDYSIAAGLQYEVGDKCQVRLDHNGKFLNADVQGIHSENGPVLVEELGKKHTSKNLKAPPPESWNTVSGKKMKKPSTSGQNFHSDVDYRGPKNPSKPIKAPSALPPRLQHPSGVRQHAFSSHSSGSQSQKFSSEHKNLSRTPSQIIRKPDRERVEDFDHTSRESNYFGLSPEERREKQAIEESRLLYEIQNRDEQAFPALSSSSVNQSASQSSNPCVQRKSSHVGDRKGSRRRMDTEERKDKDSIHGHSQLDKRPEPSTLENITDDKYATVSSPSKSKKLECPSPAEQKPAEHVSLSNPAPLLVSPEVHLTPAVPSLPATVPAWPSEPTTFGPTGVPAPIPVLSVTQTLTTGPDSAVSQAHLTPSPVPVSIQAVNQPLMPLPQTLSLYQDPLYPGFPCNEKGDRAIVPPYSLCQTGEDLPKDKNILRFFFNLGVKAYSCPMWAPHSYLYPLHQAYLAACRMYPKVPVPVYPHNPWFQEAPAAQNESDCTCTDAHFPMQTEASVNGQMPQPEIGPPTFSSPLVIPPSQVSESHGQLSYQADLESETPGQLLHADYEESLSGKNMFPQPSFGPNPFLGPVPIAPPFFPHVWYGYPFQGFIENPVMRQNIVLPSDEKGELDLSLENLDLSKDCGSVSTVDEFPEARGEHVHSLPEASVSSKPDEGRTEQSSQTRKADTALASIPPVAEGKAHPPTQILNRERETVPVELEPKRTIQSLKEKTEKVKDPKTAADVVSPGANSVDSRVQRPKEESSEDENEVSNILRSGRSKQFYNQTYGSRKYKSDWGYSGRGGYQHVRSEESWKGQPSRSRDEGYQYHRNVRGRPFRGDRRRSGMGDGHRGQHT
Procedure, shortened: as §1

OTUD5 = molecular target: T5, OTUD5 (UniProt Q96G74)
T5 sequence (whole entry): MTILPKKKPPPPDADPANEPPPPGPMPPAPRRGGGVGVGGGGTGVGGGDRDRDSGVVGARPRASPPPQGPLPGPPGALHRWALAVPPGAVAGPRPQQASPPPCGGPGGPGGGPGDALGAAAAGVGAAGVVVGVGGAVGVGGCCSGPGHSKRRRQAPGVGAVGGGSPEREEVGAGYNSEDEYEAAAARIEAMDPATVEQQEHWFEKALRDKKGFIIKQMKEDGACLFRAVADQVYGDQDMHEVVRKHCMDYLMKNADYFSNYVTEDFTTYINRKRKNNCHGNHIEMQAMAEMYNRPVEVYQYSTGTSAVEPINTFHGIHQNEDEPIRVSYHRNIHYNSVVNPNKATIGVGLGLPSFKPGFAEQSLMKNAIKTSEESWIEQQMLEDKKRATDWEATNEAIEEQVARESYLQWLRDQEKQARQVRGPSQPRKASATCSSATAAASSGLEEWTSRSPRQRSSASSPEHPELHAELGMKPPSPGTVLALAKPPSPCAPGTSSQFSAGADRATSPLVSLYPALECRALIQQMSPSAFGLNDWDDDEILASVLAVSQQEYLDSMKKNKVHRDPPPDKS
Procedure, shortened: as §1

**Q.** How did the “log2 ratio of Biotin-Ahx-Ub-VS probe labelling” value (“log2 ratio” for short) (ALG13) turn out when `Cc1ccc(N2CCC(NC(=O)CCl)C2=O)cc1` (centres undefined) was run?
**A.** -0.511

**Q.** What about the “log2 ratio” value (ATXN3) of the same molecule?
**A.** -0.0941

**Q.** What about the “log2 ratio” value (BAP1) of the same molecule?
**A.** -2.46 (active)

**Q.** And the “log2 ratio” value (EIF3F)?
**A.** 0.043

**Q.** What about the “log2 ratio” value (EIF3H) of the same molecule?
**A.** -0.278

**Q.** What about the “log2 ratio” value (FAM105A) of the same molecule?
**A.** 0.0934

**Q.** And the “log2 ratio” value (OTUB1)?
**A.** 0.0513

**Q.** And the “log2 ratio” value (OTUD4)?
**A.** 0.0319

**Q.** And the “log2 ratio” value (OTUD5)?
**A.** 0.0904
